High-throughput results as filed in PubChem BioAssay.
Cycloheximide cs: counter-screen hit for Shiga toxin inhibitors, cycloheximide. cell reporter, cycloheximide protein synthesis inhibition counterscreen. max response, %. 12% of 300,000 active. AID 2314; in the data active means max response mostly above about 13%, no sharp cut-off; inactive means mostly below about 14%; further: read at 38.3 µM for the half of the compounds with a filed dose
Shiga toxin inh: Shiga toxin inhibition | Vero cells, Shiga toxin protein synthesis inhibition reporter | inhibition, % at 38.7 µM | 9.2% of 290,000 active | AID 2315; in the data active means inhibition mostly above about 28%, no sharp cut-off; inactive means mostly below about 43%
MARV entry inh: blocks Marburg virus binding to or entry into cells. Marburg virus pseudotyped entry inhibition, cell reporter. Potency, µM (titrated, usually from 37.8 µM), most hits filed as inhibitors. 1.8% of 300,000 active. AID 540276; calls by dose curve; tested in HEK293 cells
LASV entry inh: Lassa virus entry inhibition | Lassa virus pseudotype entry inhibition, cell reporter | Potency, µM (doses to about 37.9 µM), usual class: inhibitors | 1.2% of 300,000 active; calls by dose curve; tested in HEK293 cells; further: nearly all actives have a fitted effect of over 50% in size
A number is an active result; i = inactive; ? = inconclusive; nt = no result given; + = active, no number. Hits are enriched below; roughly 12% of the tested compounds scored in any of these assays.

SMILES | Cycloheximide cs | Shiga toxin inh | MARV entry inh | LASV entry inh
C[C@H](NC(=O)c1nc[nH]c1C(=O)NCCCCCNC(=O)OC(C)(C)C)C(=O)OC(C)(C)C | 31 | 57 | nt | nt
COC(=O)C(NC(=O)CCc1c(C)nc2c(c(C)nn2-c2ccccc2)c1C)C(C)C (stereo not given) | i | i | i | i
Cc1ccnn1CCC(=O)O | i | i | i | nt
CN1CCN(/N=C/c2ccc(OCc3ccccc3)cc2)CC1 | 65 | 107 | nt | nt
CC(C)Oc1ccccc1/C=N/NC(=O)c1ccc(F)cc1 | 27 | 20 | ? | ?
Cc1ccccc1-c1cnn(-c2cccc([N+](=O)[O-])c2)c1N | 26 | i | i | i
Cc1c(N2C(=O)CSC2c2ccc(F)cc2)c(=O)n(-c2ccccc2)n1C (stereo not given) | i | i | ? | i
CCOc1ccc2nc(N3CCCC(C(=O)N4CCN(CC)CC4)C3)sc2c1 (stereo not given) | 25.5 | i | nt | nt
O=C(c1cc2ccccc2oc1=O)N(Cc1ccccc1)CC1CCCO1 (stereo not given) | i | i | i | i
CCN1CCN(S(=O)(=O)c2ccc(Cl)c(C(=O)Oc3ccc(CC(=O)OC)cc3)c2)CC1 | nt | nt | ? | i
Clc1ccc(CSc2ccc(-c3cccnc3)nn2)cc1 | 27 | i | i | i
CC(=O)Nc1cccc(NC(=O)c2oc3ccccc3c2C)c1 | 48 | 100 | nt | nt
COc1ccc(C(=O)CC(=O)C(=O)Nc2ccc(Cl)cc2)cc1 | 14 | i | i | i
CCCCCOCC(O)CCC(=O)NN (stereo not given) | i | i | i | i
c1ccc(-n2nnnc2Sc2ncnc3sc4c(c23)CCCC4)cc1 | i | i | ? | ?
COCCN=c1scc(-c2cc(OC)c(OC)c(OC)c2)n1/N=C/c1c(C)[nH]c2ccccc12 | i | i | 11µM | ?
CCn1c(Oc2ccc(F)cc2F)nc2c1c(=O)n(C)c(=O)n2C | nt | nt | i | i
O=C(O)CC/C(=C\c1ccc(Cl)c([N+](=O)[O-])c1)c1nc2ccccc2s1 | i | i | ? | i
COc1ccccc1CNC(=O)c1cnc2sc(N3CCCCC3)nn2c1=O | nt | nt | nt | i
O=S(=O)(Cc1cc(-c2ccccc2Cl)no1)c1ccccc1 | 38 | 121 | ? | i
O=C1CCCC=C1C(O)CCOCc1ccccc1 (stereo not given) | nt | nt | i | nt
CCC(=O)NC1(C(F)(F)F)C(=O)Nc2c1c(=O)[nH]c(=O)n2CC(C)C (stereo not given) | i | i | i | nt
CC(=O)N1CCN(C(=O)c2ccc(Cl)c(NC(=O)c3cccs3)c2)CC1 | nt | nt | i | i
COC(=O)c1nnc(C(=O)NCc2ccccc2)c2[nH]c3ccccc3c12 | nt | nt | i | nt
CCn1c(SCC(=O)c2ccccc2)nc2sc3c(c2c1=O)CCN(C)C3 | 12.0 | 69.9 | ? | i
SMILES | Cycloheximide cs | Shiga toxin inh | MARV entry inh | LASV entry inh
Cc1nc2c(-c3ccccc3)c(C)nn2c(C)c1CCC(=O)NCc1cccc(Cl)c1 | nt | nt | i | i
CCS(=O)(=O)N1Cc2ccccc2CC1C(=O)Nc1nc2ccccc2[nH]1 (stereo not given) | 33.9 | 194.1 | ? | ?
CCn1c2ccccc2c2c3ncc4cccn4c3ccc21 | 15.8 | i | i | i
Cc1ccc(SCC(=O)NCCSC(C)(C)C)cc1 | 29 | i | ? | i
Cc1ccc(C(=O)O)cc1NC(=O)Nc1ccc2c(c1)OCO2 | 20 | 73 | ? | i
O=C(O)CSc1nnc(-c2ccc(Cl)cc2Cl)n1-c1ccc(Cl)cc1 | i | nt | i | i
N#C/C(=C/c1ccc(N2CCCCC2)cc1)c1cccc(F)c1 | 36 | i | i | ?
CC(C)OC(=O)c1ccc(COC(=O)c2cccc(-c3nnc(-c4ccccc4)o3)c2)cc1 | 17 | i | ? | ?
Cc1cccc(NC(=O)CCSc2ccccc2)c1C | 12 | i | nt | nt
COc1ccc(C2Nc3cc(OC)ccc3-n3cccc32)cc1 (stereo not given) | i | i | ? | i
O=C1c2ccccc2CC1Sc1nnc(-c2ccccn2)o1 (stereo not given) | 17 | 75 | ? | ?
Cc1noc(C)c1CSCC(=O)NCCN1C(=O)S/C(=C\c2ccccc2F)C1=O | nt | nt | i | ?
O=C(NC1CCCCC1)c1ccc2c(c1)N(Cc1ccc(Cl)cc1)C(=O)c1ccccc1S2(=O)=O | nt | nt | ? | i
CCOc1ccc(-n2nc3ccc(N)cc3n2)cc1 | 36 | 31 | nt | nt
COc1ccc(C(=O)c2nc3c(n2O)CCCCC3)cc1 | 48 | i | i | i
Cc1ccc(CC(=O)NCc2ccc3c(c2)OCO3)cc1 | i | i | i | i
COc1ccc(OC)c(/C=C2\N=C(c3ccccc3)OC2=O)c1 | i | nt | i | i
COc1ccc(C(=O)Nc2cc(C)on2)cc1 | 27.0 | i | ? | ?
O=C(COc1ccc(Cl)cc1)Nc1ccccc1Cl | 49 | 76 | i | ?
CC(C)(CO)NCC(O)COc1ccc2c(c1)CCC2 (stereo not given) | i | i | i | i
COc1ccc(NC(=O)c2cc(-c3cccc(OC)c3)on2)cc1 | i | i | i | ?
COc1cccc(-c2cc(C(F)(F)F)n3nc(N)nc3n2)c1 | i | i | i | i
Cc1ccc(Cn2ccc(C3CC3)n2)cc1 | 61.9 | i | ? | i
CCOc1cccc2cc(-c3nnc(NCc4ccco4)s3)c(=O)oc12 | i | 40 | i | i
Cc1nnc(SCC(=O)N(C)c2ccccc2)n1Cc1ccccc1 | i | i | i | i
SMILES | Cycloheximide cs | Shiga toxin inh | MARV entry inh | LASV entry inh
COc1cc(/C=C2/SC(=Nc3ccc(O)cc3)NC2=O)cc(OC)c1O | i | i | ? | ?
COc1ccc(C(=O)/C=C/C(=O)N(CC(=O)NC2CCCCC2)Cc2ccccc2)c(O)c1 | i | i | ? | 3.98µM
O=C(CCl)N1CCCC1c1ccc2c(c1)OCCO2 (stereo not given) | i | i | ? | i
CC(=O)c1ccc(N2CCN(C(=O)c3ccc(NC(=O)C4CCCO4)cc3)CC2)cc1 (stereo not given) | 14 | i | i | i
CC(=O)c1cc(C#N)c(SCCC(C)C)nc1C | i | i | i | i
COc1ccc(C(=O)C(CCCCC(CN(C)C)C(=O)c2ccc(OC)cc2)CN(C)C)cc1 (stereo not given) | i | i | ? | ?
Cc1cc(C)n(-c2cc(C(C)(C)C)nc3c(-c4ccccc4)cnn23)n1 | 54.3 | 90.5 | ? | ?
C[C@@H]1COc2cc(F)ccc2S(=O)(=O)N1 | nt | nt | nt | i
Cc1ccc2nc(N(CCN(C)C)C(=O)c3cc(Cl)sc3Cl)sc2c1 | 22 | 33 | i | ?
CN1CCCN(Cc2nc(-c3cccc(C(F)(F)F)c3)no2)CC1 | 15.8 | i | i | i
Cc1nc(N2CCN(c3ccc(Cl)cc3)CC2)[nH]c(=O)c1C | i | i | nt | nt
O=[N+]([O-])c1ccc(/C=N/Nc2nc3ccccc3o2)cc1 | 31 | 48 | nt | nt
CCOC(=O)c1sc(-c2ccc(OC)cc2)cc1N | 43.9 | 131.7 | ? | ?
CCc1ccc(C(=O)NC(Cc2c[nH]c3ccccc23)C(=O)OCC(=O)c2ccc(Br)cc2)cc1 (stereo not given) | nt | nt | nt | i
Cc1ccc(C(=O)N2C(=O)C(c3ccccc3)Oc3ccccc32)cc1 (stereo not given) | i | i | 7.94µM | ?
